The results in this text go back to PubChem BioAssay (NCATS).

Inconclusive results are not listed. Active and inactive are the calls of the source. Unless noted, calls follow the shape of the full dose curve.

Experiment [1] can be described thus: qHTS drug screen for cell cycle checkpoint inhibitors in PARPi-resistant BRCA-mutant ovarian cancer cell lines. (AID 1963452). The settings on record: PEO1/OlaR viability, CellTiter-Glo luminescence, 96 h, stronger effect = lower value. The gist of the method: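 PEO1, PEO4 and PEO1/OlaR ovarian cancer cells, 600 per well, exposed 96 h at 37C to a dilution series. Viability read by CellTiter-Glo luminescence, normalized to DMSO and empty wells; activity summarized as Z-AUC.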
(Quantitative high-throughput screening tests each substance at several concentrations.)

Experiment [2] can be described thus: qHTS for identification of novel therapeutic agents for treatment of microphthalmiaassociated transcription factor (MiT) renal cell carcinoma (RCC) (AID 1963991). Also: potency is read from the fitted curve at half-maximal effect. The settings on record: CellTiter-Glo, 48 h; for z-score: stronger effect = lower value. In short, it runs like this: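 Three TFE3-fusion RCC cell lines (UOK109, UOK124, UOK145), 500 cells/well, were exposed to the 1912-compound MIPE 4.0 library for 48 hours at 37 C. Viability was read by CellTiter-Glo luminescence, normalised to DMSO (100%) and empty wells (0%), with 11-concentration curve fits.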

A short description of experiment [3]: qHTS profiling for inhibitors of Plasmodium falciparum proliferation (AID 504749; active = well fitted inhibition curve with a large enough effect;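 also: 0% = DMSO vehicle and full inhibition = artemisinin control; nearly all actives have a fitted effect of over 60% in size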). The following applies: P. falciparum in erythrocytes, SYBR Green DNA, 72 h. In short, it runs like this: (§1)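 P. falciparum-infected erythrocytes (0.3% parasitemia, 2.5% hematocrit final) were exposed to compounds for 72 h at 37 C in 5% CO2, then lysed with SYBR Green buffer overnight at room temperature; parasite DNA fluorescence was normalized to artemisinin and DMSO controls.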

The subject of a further experiment is 3D7. The description is as above. The following applies: P. falciparum in erythrocytes, SYBR Green DNA, 72 h; series mostly up to 28.7 µM. The gist of the method:
as §1

The next experiment has as its system 7G8. The experiment is described as above. The following applies: P. falciparum in erythrocytes, SYBR Green DNA, 72 h; series mostly up to 28.7 µM. In short, it runs like this:
as §1

[4] abbreviates: measured here: PEO1 parental Z-AUC.
The mark [5] stands for this setting: TFE3-RCC UOK109 viability, measured here: UOK109 Z-AUC.
Setting [6] is: TFE3-RCC viability, measured here: UOK124 Z-AUC.
Setting [7] is: TFE3-RCC viability, measured here: UOK145 Z-AUC.

On to `O=C(O)c1ccccc1C(=O)Nc1ccc(-c2ccccc2)cc1`, for which the Z-AUC was 1.24 (inactive) in experiment [1], 0.724 in experiment [1] (setting [4]) and 0.552 in experiment [1] (measured here: PEO4 Z-AUC). The z-score amounted to 0.921 in experiment [2] (setting [5]), 0.86 in experiment [2] (setting [6]) and 0.469 in experiment [2] (setting [7]).
Consider `CC1CCC(C(=O)N(c2cc(C#CC(C)(C)C)sc2C(=O)O)C2CCC(O)CC2)CC1` (centres undefined), for which the Z-AUC in experiment [1] was 0.0164 (inactive); in experiment [1] (setting [4]) it was -0.415; in experiment [1] (measured here: PEO4 Z-AUC), -0.158. Further, the values for the z-score in experiment [2] (setting [5]), in experiment [2] (setting [6]) and in experiment [2] (setting [7]) were 1.18, 1.68 and 0.196, respectively.
Turning to `CC(C)(C)NC(=O)Nc1cccc(Nc2ncc(F)c(NC(C)(C)CO)n2)c1`, the Z-AUC in experiment [1] was -0.707 (inactive); in experiment [1] (setting [4]) it was -1.21; in experiment [1] (measured here: PEO4 Z-AUC), -1.05. Further, the values for the z-score in experiment [2] (setting [5]), in experiment [2] (setting [6]) and in experiment [2] (setting [7]) were 1.09, -0.121 and 0.237, respectively.
Take `CC1(C)Cc2c(sc(NC(=S)NC(=O)c3ccccc3)c2C(=O)O)CO1`: the Z-AUC in experiment [1] is -0.088 (inactive); in experiment [1] (setting [4]), -0.241; in experiment [1] (measured here: PEO4 Z-AUC) it was 0.00999.
In the same order, the values of `Cc1ccc(/C=N/NC(=O)c2ccccc2Oc2ccccc2)o1` are 0.785 (inactive), 0.523 and 0.656.
For `CC(C)C(C)C=CC(C)C1CCC2C3=CC=C4CC(O)CCC4(C)C3CCC21C` (centres undefined), the Z-AUC in experiment [1] was 1.48 (inactive); in experiment [1] (setting [4]), 1.13; in experiment [1] (measured here: PEO4 Z-AUC), 1.32. Moreover, the z-score stood at 0.762 in experiment [2] (setting [5]), 0.655 in experiment [2] (setting [6]) and 1.94 in experiment [2] (setting [7]).
Regarding `NC(=O)c1cnc(-c2ccc(C3(N)CCC3)cc2)c(-c2ccccc2)c1`, the Z-AUC in experiment [1] was 0.0998 (inactive); in experiment [1] (setting [4]) it was -0.472; in experiment [1] (measured here: PEO4 Z-AUC) it was -0.533.
As to `CO[C@H]1C[C@@H]2CC[C@@H](C)[C@@](O)(O2)C(=O)C(=O)N2CCCC[C@@H]2C(=O)O[C@H]([C@@H](C)C[C@@H]2CC[C@H](O)[C@H](OC)C2)CC(=O)[C@H](C)C=C(C)[C@@H](O)[C@@H](OC)C(=O)[C@H](C)C[C@H](C)C=CC=CC=C1C`, the Z-AUC was -0.986 (inactive) in experiment [1], -0.581 in experiment [1] (setting [4]) and -0.84 in experiment [1] (measured here: PEO4 Z-AUC). The z-score in experiment [2] (setting [5]) is -0.128; in experiment [2] (setting [6]), 1.08; in experiment [2] (setting [7]), -0.61.
`O=C(CCCCCCC(=O)Nc1ccccc1)NO`: the Z-AUC was -0.11 (inactive) in experiment [1], -0.486 in experiment [1] (setting [4]) and -0.541 in experiment [1] (measured here: PEO4 Z-AUC).
In the same order, the values of `COc1cc2ncnc(Nc3ccc(F)c(Cl)c3)c2cc1OCCCN1CCOCC1` are 0.988 (inactive), 0.863 and 0.585.
In the same order, the values of `c1cc(-c2sc(-c3ccncc3)c(-c3ccncc3)c2-c2ccncc2)ccn1` are 1.76 (inactive), 1.54 and 1.03.
With `O=C(Nc1c(Cl)cncc1Cl)c1ccc(OC(F)F)c(OCC2CC2)c1`, the results for the Z-AUC in experiment [1], in experiment [1] (setting [4]) and in experiment [1] (measured here: PEO4 Z-AUC) were 0.0747 (inactive), 0.551 and 0.508, respectively. Also, the values for the z-score in experiment [2] (setting [5]), in experiment [2] (setting [6]) and in experiment [2] (setting [7]) were -0.715, 0.259 and 0.585, respectively.
As to `C[C@]12CC[C@@H]3c4ccc(O)cc4C[C@@H](CCCCCCCCCS(=O)CCCC(F)(F)C(F)(F)F)[C@H]3[C@H]1CC[C@H]2O` (some centres undefined), the Z-AUC in experiment [1] is -0.724 (inactive); in experiment [1] (setting [4]), -0.171; in experiment [1] (measured here: PEO4 Z-AUC), -1.07. Further, the results for the z-score in experiment [2] (setting [5]), in experiment [2] (setting [6]) and in experiment [2] (setting [7]) were 1.23, 0.607 and 0.767, respectively.
Consider `O=C(O)c1cc(O)c2c(c1)C(=O)c1cccc(O)c1C2=O`, for which the Z-AUC in experiment [1] was -0.369 (inactive); in experiment [1] (setting [4]) it was -0.852; in experiment [1] (measured here: PEO4 Z-AUC), -0.959. The values for the z-score in experiment [2] (setting [5]), in experiment [2] (setting [6]) and in experiment [2] (setting [7]) were 1.17, -0.187 and 1.5, respectively.
Consider `C[C@]12CCC3c4ccc(O)cc4CCC3C1CCC2=O` (some centres undefined), for which the figures for the Z-AUC in experiment [1], in experiment [1] (setting [4]) and in experiment [1] (measured here: PEO4 Z-AUC) were 1.36 (inactive), 0.945 and 1.78, respectively.
Consider `COc1ccc(-n2c(C)c([N+](=O)[O-])c3ccc(O)cc32)cc1`, for which the Z-AUC in experiment [1] was -0.721 (inactive); in experiment [1] (setting [4]), -0.631; in experiment [1] (measured here: PEO4 Z-AUC), -0.862. Further, the z-score was found to be 0.538 in experiment [2] (setting [5]), 0.575 in experiment [2] (setting [6]) and 0.643 in experiment [2] (setting [7]).
With `C[C@H](NC(=O)C(=O)Nc1ccccc1C(C)(C)C)C(=O)N[C@@H](CC(=O)O)C(=O)COc1c(F)c(F)cc(F)c1F`, the Z-AUC in experiment [1] is 0.426 (inactive); in experiment [1] (setting [4]) it was 0.799; in experiment [1] (measured here: PEO4 Z-AUC), 1.06.
In the same order, the values of `CN1CCN(CCOc2cc(OC3CCOCC3)c3c(Nc4c(Cl)ccc5c4OCO5)ncnc3c2)CC1` are 0.642 (inactive), 0.934 and 1.23.
In the same order, the values of `CCNc1cc(NC2CCC(O)CC2)nc(Nc2ccc3c(ccn3Cc3ccccc3)c2)n1` (centres undefined) are 0.474 (inactive), 0.235 and 0.72.
In the same order, the values of `COc1cc(N2CCC(N3CCN(C)CC3)CC2)ccc1Nc1ncnc(Nc2ccccc2S(=O)(=O)C(C)C)n1` are 0.282 (inactive), 0.069 and 0.238.
In the case of `O=C(NOCC(O)CO)c1cc(Br)c(F)c(F)c1Nc1ccc(I)cc1F` (centres undefined), the figures for the Z-AUC in experiment [1], in experiment [1] (setting [4]) and in experiment [1] (measured here: PEO4 Z-AUC) were 0.348 (inactive), 0.513 and 0.38, respectively.
`O=C(O)C=Cc1ccc(O)c(O)c1`: the figures for the z-score in experiment [2] (setting [5]), in experiment [2] (setting [6]) and in experiment [2] (setting [7]) were 1.03, 0.19 and 0.564, respectively.
As for `CCCCCN(C)CCC(O)(P(=O)(O)O)P(=O)(O)O`, the figures for the Z-AUC in experiment [1], in experiment [1] (setting [4]) and in experiment [1] (measured here: PEO4 Z-AUC) were 0.387 (inactive), 1.32 and 1.05, respectively. Further, the figures for the z-score in experiment [2] (setting [5]), in experiment [2] (setting [6]) and in experiment [2] (setting [7]) were 0.34, 0.128 and 0.245, respectively. Further, the activity, negative = inhibition is 13.8% (inactive) in experiment [3] (at 28.7 µM (top of the series), parasite line A) and 15.2% (inactive) in experiment [3] (at 28.7 µM (top of the series), parasite line B). Further, in the experiment on 3D7, the result was inactive. The Potency result in the experiment on 7G8 was “inactive”.
`CCOc1ccc(Nc2nc(-c3c(C)nc4ccccn34)cs2)cc1`: the Z-AUC is -0.0903 (inactive) in experiment [1], -0.777 in experiment [1] (setting [4]) and 0.137 in experiment [1] (measured here: PEO4 Z-AUC). For the same molecule, the Potency in experiment [2] (TFE3-RCC UOK109 viability, active = Z-AUC below -0.8 in all three lines) was 2.35 nM (active). Besides, the z-score was -1.91 in experiment [2] (setting [5]), -2.79 in experiment [2] (setting [6]) and -1.17 in experiment [2] (setting [7]).
With `CO[C@H]1C=CO[C@@]2(C)Oc3c(C)c(O)c4c(O)c(c5c(c4c3C2=O)NC2(CCN(CC(C)C)CC2)N=5)=NC(=O)C(C)=CC=C[C@H](C)[C@H](O)[C@@H](C)[C@@H](O)[C@@H](C)[C@H](OC(C)=O)[C@H]1C`, the z-score is 0.267 in experiment [2] (setting [5]), 0.0618 in experiment [2] (setting [6]) and 0.486 in experiment [2] (setting [7]).
As for `COc1ccc(Cc2nccc3cc(OC)c(OC)cc23)cc1OC`, the Z-AUC in experiment [1] was -1.7 (inactive); in experiment [1] (setting [4]) it was -1.2; in experiment [1] (measured here: PEO4 Z-AUC), 0.243. Also, the activity, negative = inhibition in experiment [3] (at 12.8 µM (top of the series), parasite line A) is 0.631% (inactive); in experiment [3] (at 12.8 µM (top of the series), parasite line B) it was 6.88% (inactive). Besides, the Potency result in the experiment with 7G8 is “inactive”.
